Where a name gives a salt, the structure may show the parent alone.
These molecules were tested on Danio rerio larvae (5 dpf) (assay: startle response to 20-s acoustic pulses, difference vs DMSO (percentage points (treated minus DMSO)); higher = more of the behaviour than the DMSO vehicle control). Details: 10 µM; exposure time: 3 h pre-incubation + 3 h imaging.
Procedure, shortened: (§1)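 Five-days-post-fertilisation wild-type zebrafish larvae were held in 96-well ProxiPlates and exposed to each library drug at a final 10 µM, diluted 1000× from DMSO stocks into egg water, with 48 larvae per drug. Exposure lasted 3 h before and 3 h during imaging at 28.5 °C, with images taken every 6 s across a 3-h program of rest, moving coloured lines and acoustic pulses. An ImageJ macro scored movement and upper-half location, and each behaviour score is the treated-group mean minus the vehicle-group mean, expressed in percentage points.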

SMILES | startle response to 20-s acoustic pulses
Cc1cccc(CN2CCN(C(c3ccccc3)c3ccc(Cl)cc3)CC2)c1 (stereo unspecified) [Meclizine dihydrochloride] | -8.16
COc1cc(N)c(Cl)cc1C(=O)NC1CCN(CCCOc2ccc(F)cc2)CC1OC (stereo unspecified) [Cisapride] | -0.377
CCCc1nc(C(C)(C)O)c(C(=O)O)n1Cc1ccc(-c2ccccc2-c2nnn[nH]2)cc1 [Olmesartan] | 7.62
N#Cc1ccc(C(c2ccc(C#N)cc2)n2cncn2)cc1 [Letrozole] | 5.37
OCCN(CCO)c1nc(N2CCCCC2)c2nc(N(CCO)CCO)nc(N3CCCCC3)c2n1 [Dipyridamole] | 6.96
COc1ccc(Cl)cc1C(=O)NCCc1ccc(S(=O)(=O)NC(=O)NC2CCCCC2)cc1 [Glibenclamide] | 6.49
N#C[C@@H]1C[C@@H]2C[C@@H]2N1C(=O)[C@@H](N)C12CC3CC(CC(O)(C3)C1)C2 [Saxagliptin hydrochloride] | 4.85
CC/C(=C(\c1ccccc1)c1ccc(OCCN(C)C)cc1)c1ccccc1 [Tamoxifen citrate] | -0.535
COCCCOc1cc(C[C@@H](C[C@H](N)[C@@H](O)C[C@H](C(=O)NCC(C)(C)C(N)=O)C(C)C)C(C)C)ccc1OC [Aliskiren hemifumarate] | -0.0432

The molecules below were run on Danio rerio larvae (5 dpf) (assay: optomotor response to fast red moving lines, difference vs DMSO (percentage points (treated minus DMSO)); higher = more of the behaviour than the DMSO vehicle control). Details: 10 µM; exposure time: 3 h pre-incubation + 3 h imaging.
Procedure, shortened: as §1

SMILES | optomotor response
CC[C@H](C)C(=O)O[C@H]1C[C@@H](C)C=C2C=C[C@H](C)[C@H](CC[C@@H]3C[C@@H](O)CC(=O)O3)[C@H]21 [Lovastatin] | -4.95
C[C@H](Cc1cc2c(c(C(N)=O)c1)N(CCCO)CC2)NCCOc1ccccc1OCC(F)(F)F [Silodosin] | 11.4
O=c1[nH]c(=O)n([C@H]2C[C@H](O)[C@@H](CO)O2)cc1C(F)(F)F [Trifluorothymidine] | -0.769
CCCc1nn(C)c2c(=O)[nH]c(-c3cc(S(=O)(=O)N4CCN(C)CC4)ccc3OCC)nc12 [Sildenafil citrate] | -12.3
CC(=O)Nc1ccc(O)cc1 [Acetaminophen] | -11.2
Nc1ccn([C@@H]2O[C@H](CO)[C@@H](O)C2(F)F)c(=O)n1 [Gemcitabine hydrochloride] | 5.64
CN1CC2c3ccccc3Oc3ccc(Cl)cc3C2C1 (stereo unspecified) [Asenapine maleate] | -11.9

Source: the supplement of paper PMC9023506
